The record followed here is PubChem BioAssay (NCATS).

Values joined by “and” are separate entries in the source; they are usually repeats but may differ in a detail not shown here. Identical values can stand only once. Inconclusive results are not listed. Active and inactive are the calls of the source. Unless noted, calls follow the shape of the dose curve; as a rule, active = well fitted curve in the direction sought with a large enough effect; inconclusive = small, poorly fitted or top-dose-only effect, or another doubt; inactive = no such curve, though single readings can be large; an effect the other way counts as inactive or inconclusive.

The nature of experiment [1]: Cytotoxicity counterscreen for NFkB agonists and antagonists (AID 624476).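 Also: cells exposed to compound for 48 hours.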 Also: potency is read from the fitted curve at half-maximal effect. The following applies: NFkB reporter cell line viability counterscreen; series mostly up to 46.1 µM. (A counterscreen serves to expose hits that act by an unwanted route or on another target.)
Experiment [2] is described as follows: qHTS Assay for Identification of Small Molecule Agonists for NFkB Signaling Pathway. (AID 624478).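 Also: compounds tested together with TNF alpha at its EC50 of 10 pM; 0% is about no effect.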 The following applies: NFkB pathway reporter cell assay, agonist mode, cells co-stimulated with 10 pM TNF alpha; series mostly up to 46.1 µM. In outline: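 ME-180 cervical carcinoma, stable NFkB-RE beta-lactamase reporter; 1000 cells/well, overnight attachment; cpd + TNF alpha 10 pM final, 5 h 37 C; LiveBLAzer 2 h RT; FRET 460/530 nm, ex 405 nm.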

Experiment [3] is described as follows: qHTS Assay for Identification of Small Molecule Antagonists for NFkB Signaling Pathway. (AID 624479; calls by dose curve; also: potency is read from the fitted curve at half-maximal effect). The following applies: NFkB pathway reporter cell assay, antagonist mode; series mostly up to 38.3 µM.
Experiment [4] in a line: Cell Proliferation Assay against the TMD8 Cell Line (AID 651645).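 Also: cells exposed to compound for 48 h before reading.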 The following applies: TMD8 DLBCL cell line proliferation/viability; at 46.1 µM (top of the series). In outline:
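Viability by CellTiter-Glo after 48 h compound exposure of 500 log-phase TMD8 cells per well (RPMI, 5% FBS). Percent activity scaled between DMSO (100%) and 9.2 uM final bortezomib (0%).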

A short description of experiment [5]: Cell Proliferation Assay against the HBL1 Cell Line (AID 651646).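 Also: cells exposed to compound for 48 h before reading.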 Conditions: HBL1 DLBCL cells; at 46.1 µM (top of the series). Summed up:
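HBL1 ABC DLBCL cells, 500/well in RPMI with 5% FBS, treated for 48 h at 37C. Viability read by CellTiter-Glo luminescence, normalized to DMSO as 100% and 9.2 uM bortezomib as 0%.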

The nature of experiment [6]: Cell Proliferation Assay against the TMD8 Cell Line (Caspase readout at 16 hrs) (AID 651712). Also: potency is read from the fitted curve at half-maximal effect. Conditions: TMD8 lymphoma cells, caspase activation luminescence; series mostly up to 46.1 µM. Summed up: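 TMD8 cells in RPMI with 5% FBS were treated with compound for 16 h at 37 C, then caspase 3/7 activation was read by Caspase-Glo luminescence. Percent activity was scaled to DMSO (0%) and 9.2 uM bortezomib final (100%).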

Experiment [7] in a line: S16 Schwann cell viability assay (CellTiter-Glo assay) (AID 624031).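 Also: native untransfected S16 rat Schwann cells; cellular ATP luminescence as a viability measure; plate controls were DMSO-treated cells for no effect and cell-free wells for full effect; nearly all actives have a fitted effect of over 70% in size.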 The following applies: S16 rat Schwann cells viability, 24 h; series mostly up to 57.5 µM. In outline:
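Concentration-effect curves come from CellTiter-Glo luminescence of S16 rat Schwann cells after 24 h compound exposure. Each reading was normalized to DMSO wells (0%) and wells without cells, and curves were ranked by r2 and response magnitude.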
In general terms: In ATP-based viability assays light output follows the ATP content of the culture.

Experiment [8] is described as follows: S16 Schwann cell PMP22 intronic element firefly luciferase assay (AID 624032). Also: nearly all actives have a fitted effect of over 30% in size. Also: potency is read from the fitted curve at half-maximal effect. Conditions: S16 rat Schwann cells, PMP22 element FLuc, 24 h; series mostly up to 57.5 µM. In outline: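 Rat S16 Schwann cells stably carrying firefly luciferase driven by a PMP22 intronic element, in 10% FBS, treated 24 h at 37 C. ONE-Glo luminescence normalized to PTC124 control and DMSO (0%); curves classed by r2, magnitude and activity.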

Experiment [9] addresses Voltage-gated inwardly rectifying potassium channel KCNH2 (Homo sapiens) (UniProt Q12809). The experiment is described as follows: qHTS Assay for Small Molecule Inhibitors of the Human hERG Channel Activity (AID 588834).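 Also: top concentration of the series differs between compounds; % is scaled to controls: 0 for no effect and ±100 for the full control effect; lower thallium flux fluorescence means stronger hERG block; nearly all actives have a fitted effect of over 50% in size.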 The following applies: U2OS BacMam hERG, FluxOR thallium flux fluorescence; series mostly up to 46.1 µM. Summed up: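 Kinetic FDSS fluorescence; U2OS + hERG BacMam (~100 virus particles/cell); FluxOR Tl+ flux; ~10 min cpd; AC50 (Hill).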

The nature of experiment [10]: S16 Schwann cell PMP22 intronic element beta-lactamase assay (AID 624044; calls by dose curve;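 also: 0% = DMSO and -100% = potassium clavulanate positive control; nearly all actives have a fitted effect of over 15% in size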). The following applies: S16 rat Schwann cells, PMP22 element beta-lactamase FRET, 24 h; series mostly up to 38.3 µM. In outline: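 Rat S16 Schwann cells with beta-Lac driven by a PMP22 intronic element, compound-treated 24 h at 37 °C. LiveBLAzer FRET B/G read: 460 nm normalized to potassium clavulanate vs DMSO; 535 nm FRET as viability; concentration-effect curves classified.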

Experiment [11] in a line: Cell Proliferation Assay against the TMD8 Cell Line (Caspase readout at 8 hrs) (AID 651713). Also: potency is read from the fitted curve at half-maximal effect. The following applies: TMD8 lymphoma cells, caspase activation luminescence; series mostly up to 46.1 µM. Summed up: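 Seed log-phase TMD8 cells, add compound by pin tool, incubate 8 h at 37C under 5% CO2, equilibrate to room temperature, add Caspase-Glo, wait 15 min, read luminescence; percent activity uses DMSO and 9.2 uM bortezomib controls.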

Voltage-gated inwardly rectifying potassium channel KCNH2 (Homo sapiens), sequence (Q12809 whole entry, looked up): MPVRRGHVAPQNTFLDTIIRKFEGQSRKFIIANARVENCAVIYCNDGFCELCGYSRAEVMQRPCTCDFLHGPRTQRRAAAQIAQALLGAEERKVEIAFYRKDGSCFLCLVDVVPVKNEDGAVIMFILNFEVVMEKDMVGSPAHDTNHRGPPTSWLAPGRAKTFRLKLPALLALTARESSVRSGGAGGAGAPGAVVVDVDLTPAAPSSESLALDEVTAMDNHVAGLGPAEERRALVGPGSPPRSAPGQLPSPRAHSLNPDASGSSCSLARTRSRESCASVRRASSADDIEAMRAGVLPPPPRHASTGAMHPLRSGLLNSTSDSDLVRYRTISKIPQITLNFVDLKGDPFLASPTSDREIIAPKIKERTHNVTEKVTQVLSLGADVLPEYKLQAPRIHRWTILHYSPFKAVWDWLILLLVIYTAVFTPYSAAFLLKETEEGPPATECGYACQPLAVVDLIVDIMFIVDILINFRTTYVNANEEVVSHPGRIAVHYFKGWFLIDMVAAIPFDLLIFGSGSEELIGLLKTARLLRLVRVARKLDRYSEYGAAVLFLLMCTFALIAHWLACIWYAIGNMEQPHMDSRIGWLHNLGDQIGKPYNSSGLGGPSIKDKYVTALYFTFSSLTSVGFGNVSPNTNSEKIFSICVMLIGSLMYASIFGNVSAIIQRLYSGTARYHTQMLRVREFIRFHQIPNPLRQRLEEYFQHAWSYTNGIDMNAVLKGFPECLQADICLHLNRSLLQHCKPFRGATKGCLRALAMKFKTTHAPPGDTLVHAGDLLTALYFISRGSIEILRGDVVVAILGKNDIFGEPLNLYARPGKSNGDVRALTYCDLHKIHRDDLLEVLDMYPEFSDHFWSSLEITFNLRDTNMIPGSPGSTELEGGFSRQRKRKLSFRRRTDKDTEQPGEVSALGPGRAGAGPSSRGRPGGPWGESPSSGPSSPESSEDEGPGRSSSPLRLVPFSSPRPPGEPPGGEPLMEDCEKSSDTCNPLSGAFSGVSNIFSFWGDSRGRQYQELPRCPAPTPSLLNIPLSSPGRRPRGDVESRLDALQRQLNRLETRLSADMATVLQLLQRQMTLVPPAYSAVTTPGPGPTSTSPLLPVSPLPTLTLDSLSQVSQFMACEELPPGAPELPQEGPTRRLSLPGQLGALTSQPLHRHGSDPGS

With `COc1cc2c(Oc3ccc(NC(=O)C4(C(=O)Nc5ccc(F)cc5)CC4)cc3F)ccnc2cc1OCCCN1CCOCC1`, the Potency in experiment [1] was 16.6 µM (active); in experiment [3], 16.8 µM (active). In addition, in experiment [2], the outcome was inactive. Also, the viability (% of control) in experiment [4] was found to be 2.25%. Besides, the viability, percent of control in [5] came out at 3.9%. The Potency entry in experiment [6] was “inactive”.

In the case of `CCC1=C[C@@H]2CN(C1)Cc1c([nH]c3ccccc13)[C@@](C(=O)OC)(c1cc3c(cc1OC)N(C)[C@@H]1[C@@](O)(C(=O)OC)[C@H](OC(C)=O)[C@]4(CC)C=CCN5CC[C@]31[C@@H]54)C2`, the result in experiment [7] was inactive. The Potency in experiment [8] is 0.907 µM (active).

Take `COC(=O)C[C@](O)(CCCC(C)(C)O)C(=O)O[C@@H]1C(OC)=C[C@]23CCCN2CCc2cc4c(cc2[C@H]13)OCO4`: the Potency result in experiment [9] was “inactive”. The outcome in experiment [7] was inactive.

Take `COc1cc2c(Oc3ccc(-c4cnc(Nc5ccc(F)cc5)n(C)c4=O)cc3F)ccnc2cc1OCCCN1CCOCC1`: the Potency was 29.6 µM (active) in experiment [1], 18.8 µM (active) in [3] and 16.6 µM (active) in [6]. In experiment [2], the molecule was called inactive. Further, the viability (% of control) in [4] amounted to 1.34%. Further, the viability, percent of control in experiment [5] was determined as 1.76%.

As to `CC1(C)O[C@@H]2C[C@@H]3[C@H]4C[C@@H](F)C5=CC(=O)C=C[C@]5(C)[C@@]4(F)[C@@H](O)C[C@]3(C)[C@]2(C(=O)CO)O1`, the call in experiment [7] was inactive. For the same molecule, the Potency entry in experiment [8] and in [10] was “inactive” in each case.

As to `CC(C)(C)NC(=O)[C@H]1CN(Cc2cccnc2)CCN1C[C@@H](O)C[C@@H](Cc1ccccc1)C(=O)N[C@H]1c2ccccc2C[C@H]1O`, the Potency entry in experiment [9] and in experiment [10] was “inactive” in each case. In [8], the Potency is 36.1 µM (active).

Regarding `Cc1[nH]nc2ccc(-c3cncc(OC[C@@H](N)Cc4ccccc4)c3)cc12`, the Potency in experiment [1] is 4.69 µM (active); in [3] it was 0.168 µM (active); in [6], 1.32 µM (active); in experiment [11], 2.35 µM (active). In addition, in [2], the result was inactive. The viability, percent of control in experiment [5] is 4.82%.

Take `C[C@@H]1CN(CC(=O)Nc2ccc3c(c2)Cc2cccc(-c4cc(=O)cc(N5CCOCC5)o4)c2S3)C[C@H](C)O1`: the Potency entry in experiment [1] and in experiment [3] was “inactive” throughout. The call in [2] was inactive. Further, the viability (% of control) in experiment [4] was found to be 26.2%. The viability, percent of control in experiment [5] is 56.7%. In addition, in experiment [11], the Potency is 23.5 µM (active).

On to `CN1CCN(c2ccc3nc(-c4c(N)c5c(F)cccc5[nH]c4=O)[nH]c3c2)CC1`, for which the Potency is 16.6 µM (active) in [1], 0.421 µM (active) in [3] and 18.7 µM (active) in experiment [11]. The molecule was called inactive in experiment [2]. Further, in experiment [5], the viability, percent of control turned out to be 0.538%.

For `CCOc1cc2ncc(C#N)c(Nc3ccc(F)c(Cl)c3)c2cc1NC(=O)C=CCN(C)C`, the figures for the Potency in experiment [1], in [3] and in [11] were 20.9 µM (active), 11.9 µM (active) and 16.6 µM (active), respectively. For the same molecule, the outcome in experiment [2] was inactive. For the same molecule, in [5], the viability, percent of control is 2.39%.

As to `C1Cc2[nH]nc(-c3nn[nH]n3)c2C1`, the Potency entry in [1], in experiment [3], in experiment [6] and in experiment [11] was “inactive” throughout. Moreover, in experiment [2], the outcome was inactive. For the same molecule, the viability (% of control) in experiment [4] worked out at 103%. The viability, percent of control in experiment [5] was found to be 91.7%.

Consider `C[C@]1(CO)CN(c2cc(C(=O)Nc3ccc4c(c3)-c3c(c(C(N)=O)nn3-c3ccc(F)cc3)CC4)c(Cl)cn2)C[C@@]1(C)CO`, for which, in experiment [1], the Potency result is “inactive”. Also, the molecule was called inactive in [2]. The results for the Potency in [3], in [6] and in experiment [11] were 5.95 µM (active), 14.8 µM (active) and 16.6 µM (active), respectively. The viability (% of control) in [4] was determined as 18.6%. The viability, percent of control in [5] worked out at 23.3%.

Take `CCC[C@H](NC(=O)C(C#N)=Cc1cccc(Br)n1)c1ccccc1`: the figures for the Potency in [1], in [3] and in [11] were 2.96 µM (active), 2.11 µM (active) and 1.87 µM (active), respectively. Also, the call in [2] was inactive. Also, the viability (% of control) in experiment [4] was found to be 3.01%. The viability, percent of control in [5] stood at 2.62%.

Consider `CC[C@@H]1C(=O)N(C)c2cnc(Nc3ccc(C(=O)NC4CCN(C)CC4)cc3OC)nc2N1C1CCCC1`, for which the Potency in experiment [1] is 16.6 µM (active); in experiment [3], 13.3 µM (active); in [6], 1.18 µM (active); in [11] it was 29.6 µM (active). In [2], the call was inactive. Besides, the viability (% of control) in [4] came out at 4.43%. Moreover, in experiment [5], the viability, percent of control was 5.81%.

With `CC(C)(O)CCc1ccc(OCc2cc(-c3cccc(OC(F)F)c3)c3ncccc3c2)cc1`, the Potency result in experiment [1] and in [11] was “inactive” each time. Also, the outcome in experiment [2] was inactive. For the same molecule, the Potency in [3] was 23.7 µM (active). In experiment [4], the viability (% of control) is 60.9%. In experiment [5], the viability, percent of control came to 7.17%.

For `CC1(C)CCC(c2ccc(Cl)cc2)=C(CN2CCN(c3ccc(C(=O)NS(=O)(=O)c4ccc(N[C@H](CCN5CCOCC5)CSc5ccccc5)c(S(=O)(=O)C(F)(F)F)c4)cc3)CC2)C1`, the Potency in experiment [1] is 4.18 µM (active); in experiment [3], 14.9 µM (active); in experiment [11], 29.6 µM (active). Further, in experiment [2], the outcome was inactive. Further, the viability (% of control) in [4] amounted to 1.35%. Besides, the viability, percent of control in experiment [5] is 3.35%.

For `CN(C)CC=CC(=O)Nc1cc2c(Nc3ccc(F)c(Cl)c3)ncnc2cc1O[C@H]1CCOC1`, the Potency was 29.6 µM (active) in [1] and 13.3 µM (active) in [3]. Besides, in [2], the result was inactive. The viability, percent of control in experiment [5] worked out at 1.34%.

Regarding `NC(=O)Nc1cc(-c2cccc(F)c2)sc1C(=O)N[C@H]1CCCNC1`, the Potency in experiment [1] is 1.32 µM (active); in experiment [3], 14.9 µM (active); in [6], 0.0418 µM (active). Moreover, in experiment [2], the molecule was called inactive. The viability, percent of control in [5] is 19.6%.

In the case of `Nc1ccccc1NC(=O)c1ccc(CNc2nccc(-c3cccnc3)n2)cc1`, the Potency in experiment [1] was 14.8 µM (active); in experiment [3], 0.15 µM (active); in experiment [6], 20.9 µM (active). Also, in experiment [2], the molecule was called inactive. For the same molecule, in [5], the viability, percent of control is 4.64%. In addition, the Potency entry in [11] was “inactive”.

With `Nc1nc(Nc2ccc(S(N)(=O)=O)cc2)nn1C(=O)c1c(F)cccc1F`, the Potency in experiment [1] is 9.35 µM (active); in experiment [3] it was 0.473 µM (active); in experiment [6] it was 5.26 µM (active); in [11] it was 14.8 µM (active). For the same molecule, the result in experiment [2] was inactive. Further, the viability (% of control) in experiment [4] was 6.19%. The viability, percent of control in experiment [5] came out at 49.5%.

Consider `O=C(NC1CCNCC1)c1[nH]ncc1NC(=O)c1c(Cl)cccc1Cl`, for which the Potency in [1] is 209 nM (active) and 296 nM (active); in experiment [3] it was 33.5 nM (active) and 66.8 nM (active); in [6] it was 0.118 µM (active); in experiment [11], 332 nM (active) and 264 nM (active). Further, the call in [2] was inactive. Further, in [4], the viability (% of control) is 1.51% and 1.72%. Also, in [5], the viability, percent of control is 45.8% and 42.8%.
